Results filed as inconclusive are left out. Calls of active or inactive are those of the source. The calls were made as follows: active = hit-call score of the fitted dose curve at least 0.9, where 1 is the maximum; inconclusive = response in the unintended direction; inactive = score below 0.9.

In assay [1] the target is Glycogen synthase kinase-3 beta (Homo sapiens) (UniProt P49841). Kind of assay: NVS_ENZ_hGSK3b: NovaScreen (NVS) Enzymatic Assay for human Glycogen Synthase Kinase-3 beta (GSK3b) (AID 2283165). Put shortly:
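Recombinant enzyme with specific fluorescent substrate, 1 h, product separated by electrophoretic mobility shift. Primary duplicate screen at 25 uM; actives (e.g. 30% inhibition) followed in singleton concentration-response to 50 uM. Signal loss fitted versus DMSO.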

Assay [2] deals with human c-Jun N-terminal Kinases (JNK2), MAPK9 (gene 5601) (UniProt P45984). Put plainly: NVS_ENZ_hJNK2: NovaScreen (NVS) Enzymatic Assay for human c-Jun N-terminal Kinases (JNK2) (AID 2283171). Put shortly:
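Cell-free recombinant human JNK2 activity assay; fluorescent substrate and product separated by electrophoretic mobility shift, read 1 h after dosing. Primary duplicate screen at 25 uM; actives run in concentration-response up to 50 uM, relative to DMSO.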

Assay [3] deals with human Mitogen-Activated Protein Kinase 1 (MAPK 1), MAPK1 (gene 5594) (UniProt P28482). Put plainly: NVS_ENZ_hMAPK1: NovaScreen (NVS) Enzymatic Assay for human Mitogen-Activated Protein Kinase 1 (MAPK 1) (AID 2283175). A digest of the protocol:
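Cell-free recombinant human MAPK1 enzymatic assay, fluorescence/electrophoretic mobility shift read at 1 h; loss of signal vs DMSO. Primary screen in duplicate at 25 uM; actives (e.g. ≥30% inhibition) run as concentration-response up to 50 uM.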

In assay [4] the target is Mitogen-activated protein kinase 3 (Homo sapiens) (UniProt P27361). Put plainly: NVS_ENZ_hMAPK3: NovaScreen (NVS) Enzymatic Assay for human Mitogen-Activated Protein Kinase 3 (MAPK 3) (AID 2283177). Put shortly: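 Cell-free enzymatic assay with recombinant protein and specific substrate; fluorescence and electrophoretic mobility shift read-out 1 h after dosing. Primary screen duplicate at 25 uM; actives then run in concentration-response up to 50 uM, loss of signal versus DMSO.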
Chain of Mitogen-activated protein kinase 3 (Homo sapiens) (P27361 whole entry, looked up): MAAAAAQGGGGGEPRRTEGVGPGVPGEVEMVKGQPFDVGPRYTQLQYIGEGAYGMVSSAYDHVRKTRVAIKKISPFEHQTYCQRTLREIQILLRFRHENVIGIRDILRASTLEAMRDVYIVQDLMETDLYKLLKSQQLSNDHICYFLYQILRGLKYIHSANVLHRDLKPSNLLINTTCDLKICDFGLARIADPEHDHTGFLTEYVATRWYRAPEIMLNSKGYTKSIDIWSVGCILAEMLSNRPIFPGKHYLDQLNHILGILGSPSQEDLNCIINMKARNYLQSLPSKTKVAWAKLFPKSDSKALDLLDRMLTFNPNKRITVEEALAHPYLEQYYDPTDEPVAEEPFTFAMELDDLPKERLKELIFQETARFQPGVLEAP

Assay [5] addresses human MET Proto-Oncogene, Receptor Tyrosine Kinase (MET), MET (gene 4233) (UniProt P08581). Put plainly: NVS_ENZ_hMet: NovaScreen (NVS) Enzymatic Assay for human MET Proto-Oncogene, Receptor Tyrosine Kinase (MET) (AID 2283180). The method, then: (§1) NVS_ENZ_hMet is a biochemical, single-readout assay that uses extracted gene-proteins in a cell-free assay. Measurements were taken 1 hour after chemical dosing in a 384-well plate.NVS_ENZ_hMet is one of one assay component(s) measured or calculated from the NVS_ENZ_hMet assay. It is designed to make measurements of enzyme activity, a form of enzyme reporter, as detected with fluorescence intensity signals by Fluorescence and electrophoretic mobility shift technology.Data from the assay component NVS_ENZ_hMet was analyzed into 1 assay endpoint. This assay endpoint, NVS_ENZ_hMet, was analyzed in the positive analysis fitting direction relative to DMSO as the negative control and baseline of activity. Using a type of enzyme reporter, loss-of-signal activity can be used to understand changes in the enzymatic activity as they relate to the gene MET. Furthermore, this assay endpoint can be referred to as a primary readout, because this assay has produced multiple assay endpoints where this one serves a enzymatic activity function. To generalize the intended target to other relatable targets, this assay endpoint is annotated to the kinase intended target family, where the subfamily is receptor tyrosine kinase. […]

Assay [6] has as its target human IkappaB Kinase alpha (IKKa), CHUK (gene 1147) (UniProt O15111). Kind of assay: NVS_ENZ_hIKKa: NovaScreen (NVS) Enzymatic Assay for human IkappaB Kinase alpha (IKKa) (AID 2283167). A digest of the protocol:
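Cell-free recombinant human IKKa with fluorescent substrate, product separated by electrophoretic mobility shift; read 1 hour after dosing. Primary screen duplicate at 25 uM, actives then concentration-response up to 50 uM; loss of signal relative to DMSO.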

In assay [7] the target is human LYN Proto-Oncogene, Src family Tyrosine Kinase (LynA), LYN (gene 4067) (UniProt P07948). Kind of assay: NVS_ENZ_hLynA: NovaScreen (NVS) Enzymatic Assay for human LYN Proto-Oncogene, Src family Tyrosine Kinase (LynA) (AID 2283173). A digest of the protocol: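 Recombinant kinase with fluorescent substrate; product separated from substrate by electrophoretic mobility shift and read 1 h after dosing. Duplicate screen at 25 uM, then concentration-response up to 50 uM; activity scored as signal loss against DMSO.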
Chain of human LYN Proto-Oncogene, Src family Tyrosine Kinase (LynA), LYN (gene 4067) (P07948 whole entry, looked up): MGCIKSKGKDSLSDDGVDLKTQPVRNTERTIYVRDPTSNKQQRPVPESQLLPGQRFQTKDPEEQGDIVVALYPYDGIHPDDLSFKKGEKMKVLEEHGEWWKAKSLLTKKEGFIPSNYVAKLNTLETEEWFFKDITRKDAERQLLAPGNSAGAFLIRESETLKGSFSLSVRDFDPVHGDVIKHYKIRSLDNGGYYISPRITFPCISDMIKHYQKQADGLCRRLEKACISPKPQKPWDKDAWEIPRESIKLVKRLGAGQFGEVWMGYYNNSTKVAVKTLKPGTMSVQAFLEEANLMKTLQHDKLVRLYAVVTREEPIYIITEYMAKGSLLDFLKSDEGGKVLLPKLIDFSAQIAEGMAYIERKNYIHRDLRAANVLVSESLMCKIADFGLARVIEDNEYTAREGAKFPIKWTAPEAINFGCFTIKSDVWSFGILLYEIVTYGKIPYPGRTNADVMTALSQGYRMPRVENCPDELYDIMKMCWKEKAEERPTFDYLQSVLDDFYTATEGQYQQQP

Assay [8] concerns the target Histone deacetylase 3 (Homo sapiens) (UniProt O15379). Kind of assay: NVS_ENZ_hHDAC3: NovaScreen (NVS) Enzymatic Assay for human Histone Deacetylase 3 (HDAC3) (AID 2283163). Put shortly: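 Recombinant human HDAC3 with fluorescent substrate, 1 h after dosing; product separated from substrate by electrophoretic mobility shift and read by fluorescence. Primary screen at 25 uM in duplicate; actives (e.g. ≥30% inhibition) retested in concentration-response up to 50 uM.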

The target in assay [9] is human FYN Proto-Oncogene, Src family Tyrosine Kinase (Fyn), FYN (gene 2534) (UniProt P06241). Kind of assay: NVS_ENZ_hFyn: NovaScreen (NVS) Enzymatic Assay for human FYN Proto-Oncogene, Src family Tyrosine Kinase (Fyn) (AID 2283161). Put shortly: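 Recombinant enzyme with fluorescent substrate, product separated by electrophoretic mobility shift; read 1 h after dosing. Duplicate 25 uM single-point screen, actives retested in concentration series; loss of signal vs DMSO.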
Chain of human FYN Proto-Oncogene, Src family Tyrosine Kinase (Fyn), FYN (gene 2534) (P06241 whole entry, looked up): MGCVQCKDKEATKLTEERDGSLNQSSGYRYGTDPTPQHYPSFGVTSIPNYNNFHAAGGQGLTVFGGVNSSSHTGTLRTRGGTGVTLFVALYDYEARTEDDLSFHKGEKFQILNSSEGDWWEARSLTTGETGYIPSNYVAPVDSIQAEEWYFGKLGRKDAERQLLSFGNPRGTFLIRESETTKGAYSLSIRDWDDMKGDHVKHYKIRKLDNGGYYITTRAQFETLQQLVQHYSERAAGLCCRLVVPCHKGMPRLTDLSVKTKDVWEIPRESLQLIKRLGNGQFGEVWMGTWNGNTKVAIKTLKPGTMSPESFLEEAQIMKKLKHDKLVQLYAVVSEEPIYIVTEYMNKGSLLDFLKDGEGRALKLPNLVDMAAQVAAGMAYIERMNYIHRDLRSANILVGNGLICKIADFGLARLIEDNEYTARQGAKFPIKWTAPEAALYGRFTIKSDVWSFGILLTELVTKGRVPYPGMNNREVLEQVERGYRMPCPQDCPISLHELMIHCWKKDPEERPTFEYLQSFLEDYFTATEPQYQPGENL

In assay [10] the target is human Insulin Receptor (InsR), INSR (gene 3643) (UniProt P06213). Put plainly: NVS_ENZ_hInsR: NovaScreen (NVS) Enzymatic Assay for human Insulin Receptor (InsR) (AID 2283168). Here is the method: as §1, with “NVS_ENZ_hInsR” for “NVS_ENZ_hMet”, “plate.NVS_ENZ_hInsR” for “plate.NVS_ENZ_hMet”, “NVS_ENZ_hInsR,” for “NVS_ENZ_hMet,”, “INSR.” for “MET.”
Chain of human Insulin Receptor (InsR), INSR (gene 3643) (P06213 whole entry, looked up): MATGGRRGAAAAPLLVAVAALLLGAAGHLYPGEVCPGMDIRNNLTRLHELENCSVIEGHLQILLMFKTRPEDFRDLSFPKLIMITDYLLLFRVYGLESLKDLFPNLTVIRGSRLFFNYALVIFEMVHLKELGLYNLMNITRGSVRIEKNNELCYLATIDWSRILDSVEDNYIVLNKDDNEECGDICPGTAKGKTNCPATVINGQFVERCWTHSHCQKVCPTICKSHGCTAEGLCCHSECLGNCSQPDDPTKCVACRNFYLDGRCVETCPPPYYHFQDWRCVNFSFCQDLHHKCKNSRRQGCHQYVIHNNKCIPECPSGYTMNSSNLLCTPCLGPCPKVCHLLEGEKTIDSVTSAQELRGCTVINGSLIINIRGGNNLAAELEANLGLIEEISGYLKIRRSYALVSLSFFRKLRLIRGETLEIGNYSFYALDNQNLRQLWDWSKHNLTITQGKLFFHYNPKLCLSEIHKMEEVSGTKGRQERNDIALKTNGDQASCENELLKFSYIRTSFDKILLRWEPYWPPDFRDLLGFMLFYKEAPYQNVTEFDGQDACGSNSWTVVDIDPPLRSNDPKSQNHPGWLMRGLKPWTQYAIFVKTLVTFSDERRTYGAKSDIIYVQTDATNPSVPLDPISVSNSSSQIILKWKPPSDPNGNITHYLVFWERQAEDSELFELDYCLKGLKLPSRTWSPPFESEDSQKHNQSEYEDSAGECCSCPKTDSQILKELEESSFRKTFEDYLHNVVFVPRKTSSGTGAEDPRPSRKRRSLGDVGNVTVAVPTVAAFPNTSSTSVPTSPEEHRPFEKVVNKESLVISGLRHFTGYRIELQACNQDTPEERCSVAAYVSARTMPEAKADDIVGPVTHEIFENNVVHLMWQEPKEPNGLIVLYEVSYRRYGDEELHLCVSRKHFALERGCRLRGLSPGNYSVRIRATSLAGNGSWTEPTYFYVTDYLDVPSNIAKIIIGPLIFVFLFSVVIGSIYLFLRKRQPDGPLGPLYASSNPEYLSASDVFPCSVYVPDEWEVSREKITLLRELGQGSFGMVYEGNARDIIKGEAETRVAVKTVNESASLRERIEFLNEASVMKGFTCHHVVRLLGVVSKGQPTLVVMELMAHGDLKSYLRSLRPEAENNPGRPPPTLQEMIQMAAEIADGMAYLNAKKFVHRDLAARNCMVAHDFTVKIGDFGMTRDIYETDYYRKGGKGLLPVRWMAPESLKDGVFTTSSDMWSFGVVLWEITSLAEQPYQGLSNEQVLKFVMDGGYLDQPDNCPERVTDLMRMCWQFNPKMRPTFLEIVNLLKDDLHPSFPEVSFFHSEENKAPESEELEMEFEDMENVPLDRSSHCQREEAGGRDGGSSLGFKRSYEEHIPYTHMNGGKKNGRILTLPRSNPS

Chain of human Mitogen-Activated Protein Kinase 1 (MAPK 1), MAPK1 (gene 5594) (P28482 whole entry, looked up): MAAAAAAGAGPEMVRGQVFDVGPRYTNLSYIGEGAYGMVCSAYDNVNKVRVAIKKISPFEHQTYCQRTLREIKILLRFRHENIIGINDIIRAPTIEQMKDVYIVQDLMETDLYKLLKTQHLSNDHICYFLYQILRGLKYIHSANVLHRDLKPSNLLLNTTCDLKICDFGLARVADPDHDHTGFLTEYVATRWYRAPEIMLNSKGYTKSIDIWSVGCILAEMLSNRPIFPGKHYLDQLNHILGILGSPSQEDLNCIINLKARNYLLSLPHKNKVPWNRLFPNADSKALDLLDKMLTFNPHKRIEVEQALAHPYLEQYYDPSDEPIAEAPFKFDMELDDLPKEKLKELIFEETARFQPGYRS
Chain of Glycogen synthase kinase-3 beta (Homo sapiens) (P49841 whole entry, looked up): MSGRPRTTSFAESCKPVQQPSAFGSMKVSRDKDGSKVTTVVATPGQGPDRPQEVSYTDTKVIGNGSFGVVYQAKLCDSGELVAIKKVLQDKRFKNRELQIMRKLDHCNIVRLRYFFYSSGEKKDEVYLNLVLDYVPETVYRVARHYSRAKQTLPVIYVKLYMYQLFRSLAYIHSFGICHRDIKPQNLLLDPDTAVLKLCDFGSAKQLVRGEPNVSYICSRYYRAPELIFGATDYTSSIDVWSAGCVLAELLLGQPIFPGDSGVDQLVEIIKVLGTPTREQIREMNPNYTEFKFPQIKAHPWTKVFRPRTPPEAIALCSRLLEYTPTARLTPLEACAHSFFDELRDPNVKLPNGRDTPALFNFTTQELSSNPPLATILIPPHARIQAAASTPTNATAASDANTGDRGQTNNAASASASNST
Chain of human c-Jun N-terminal Kinases (JNK2), MAPK9 (gene 5601) (P45984 whole entry, looked up): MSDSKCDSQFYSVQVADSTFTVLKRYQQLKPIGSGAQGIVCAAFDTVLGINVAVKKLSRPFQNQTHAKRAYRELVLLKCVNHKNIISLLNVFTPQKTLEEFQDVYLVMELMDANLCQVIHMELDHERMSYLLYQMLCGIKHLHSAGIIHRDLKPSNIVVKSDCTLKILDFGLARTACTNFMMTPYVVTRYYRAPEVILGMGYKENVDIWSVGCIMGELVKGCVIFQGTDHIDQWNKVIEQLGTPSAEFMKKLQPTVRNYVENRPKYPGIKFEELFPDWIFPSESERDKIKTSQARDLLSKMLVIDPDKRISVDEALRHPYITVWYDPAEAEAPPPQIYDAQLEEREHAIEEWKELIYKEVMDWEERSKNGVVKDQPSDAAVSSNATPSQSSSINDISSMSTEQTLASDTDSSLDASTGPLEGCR
Chain of human IkappaB Kinase alpha (IKKa), CHUK (gene 1147) (O15111 whole entry, looked up): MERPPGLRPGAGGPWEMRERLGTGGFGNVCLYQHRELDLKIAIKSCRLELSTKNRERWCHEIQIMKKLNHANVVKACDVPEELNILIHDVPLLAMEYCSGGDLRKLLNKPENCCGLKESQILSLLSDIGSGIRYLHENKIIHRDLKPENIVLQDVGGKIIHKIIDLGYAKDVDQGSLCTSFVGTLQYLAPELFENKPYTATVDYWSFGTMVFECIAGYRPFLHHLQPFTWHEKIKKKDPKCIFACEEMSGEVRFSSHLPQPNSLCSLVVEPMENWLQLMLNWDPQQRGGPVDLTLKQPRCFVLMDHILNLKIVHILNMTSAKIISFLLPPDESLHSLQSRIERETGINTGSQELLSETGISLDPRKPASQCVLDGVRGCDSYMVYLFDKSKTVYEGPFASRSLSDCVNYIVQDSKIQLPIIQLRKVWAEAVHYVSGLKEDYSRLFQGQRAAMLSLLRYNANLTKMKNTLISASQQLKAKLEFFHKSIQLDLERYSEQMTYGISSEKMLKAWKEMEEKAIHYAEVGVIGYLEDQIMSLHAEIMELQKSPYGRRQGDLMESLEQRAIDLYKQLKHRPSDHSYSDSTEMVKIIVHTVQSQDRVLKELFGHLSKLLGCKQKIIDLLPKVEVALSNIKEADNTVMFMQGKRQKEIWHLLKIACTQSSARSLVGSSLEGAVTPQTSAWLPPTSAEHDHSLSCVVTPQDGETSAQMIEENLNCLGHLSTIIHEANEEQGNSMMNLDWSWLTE

Turning to `OCC1CO1` (stereo not drawn), in [1], the result was inactive.

Regarding `CC(C)(C)OOC(C)(C)C`, the call in assay [1], in assay [2], in assay [3], in assay [4] and in assay [5] was inactive.

On to `c1ccc(OP(Oc2ccccc2)Oc2ccccc2)cc1`, for which the compound was called inactive in assay [1].

For `Nc1ccc2ccccc2c1`, in assay [1], the compound was called inactive.

For the compound `Cc1cccc(N)c1`, the call in assay [6] and in assay [7] was inactive.

As for `CCOS(=O)(=O)OCC`, the call in assay [8] and in [1] was inactive.

For the compound `CCCCc1ccccc1`, the compound was classed as inactive in [9].

Take `CC(C)(C)c1ccc(O)cc1`: the result in [1] was inactive.

In the case of `ClC1=C(Cl)C2(Cl)C3C(Cl)C(Cl)CC3C1(Cl)C2(Cl)Cl` (stereo not drawn), in assay [3], the result was inactive.

For the compound `CCOC(=O)c1ccccc1C(=O)OCC`, the compound was called inactive in assay [1].

As for `Nc1cc2c3c(c1)C(c1ccccc1)=N[C@@H](NC(=O)c1cccnc1)C(=O)N3CC2`, the result in [4] was inactive.

As to `CCC(C)(C)c1ccc(O)cc1`, the compound was classed as inactive in assay [1].

With `Cc1ccc(O)cc1C`, the outcome in assay [1], in assay [2] and in [3] was inactive.

In the case of `O=P(Oc1ccccc1)(Oc1ccccc1)Oc1ccccc1`, the compound was classed as inactive in [6] and in [10].
